Source: PubChem BioAssay (NCI)
This is part of a sample that, as a whole, favours compounds with a hit. Of some 83,000 tested, about 20% had one in any assay.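 In brief: 96-well plates, 48 h treatment, single concentration, percent growth endpoint.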 Calls of active or inactive are those of the source. How the source made its calls: active means growth percent below 10; inactive means the rest.

What follows are compounds tested on TK-10 renal (assay: NCI-60 one-dose screen, 48 h (100 = growth as untreated, 0 = no growth, -100 = all killed)). Settings: 10 µM unless noted.

Row | Structure (SMILES) | growth
1 | O=c1nc2sc3nc4ccccc4cc3cc-2s1 | 131% (inactive)
2 | O=c1c(-c2nc3ccccc3[nH]2)cc2ccccc2n1Cc1cn(Cc2ccc(N3CCOCC3)cc2)nn1 | 92.7% (inactive)
3 | COC(=O)/C(CCC=C(C)C)=C1\[C@@H](OC(C)=O)C[C@@]2(C)[C@H]1CC(=O)[C@H]1[C@@]3(C)CC[C@H](NCc4ccccc4)[C@@H](C)[C@@H]3CC[C@@]12C | 111% (inactive)
4 | S=C1CCCC(=S)N1 | 114% (inactive)
5 | CCCCC1COc2cccc3c2N1C=C/C3=C\C(=O)N(C)c1ccccc1 (stereo not drawn) | 108% (inactive)
6 | O=C(Nc1ccc(N2CCNCC2)cc1)c1[nH]ncc1Nc1cc(Oc2ccccc2)ncn1 | 49.5% (inactive)
7 | COc1cc(C2CC(c3ccc(Nc4nc(NCCO)nc(N5CCOCC5)n4)cc3)=NN2c2cc(Cl)cc(Cl)c2)cc(OC)c1OC (stereo not drawn) | 93.3% (inactive)
8 | Cc1ccc2sc3c(NCCCNCCO)nc4ccccc4c3c(=O)c2c1 | 66.9% (inactive)
9 | Nc1nc(N)c2c(n1)NC1(C=C(O)c3ccccc31)C1=C(N2)c2ccccc2C1=O (stereo not drawn) | 142% (inactive)
10 | O=C(c1nc2ccccc2[nH]1)C1[C@@H](c2cccc(O)c2)C2CC3CCCCC3N2[C@@]12C(=O)Nc1cc(Cl)ccc12 (stereo partly drawn) | 72.4% (inactive)
11 | Clc1ccc(COc2ccc(Nc3ncnc4onc(-c5ccccc5)c34)cc2)cc1 | 91.4% (inactive)
12 | CC1(O)COCCCCOc2c(CN)cccc2NC(=O)c2nc(cnc2N)-c2ccc(cc2)S(=O)(=O)C(C)(C)C1 (stereo not drawn) | -36.2% (active)
13 | O=c1c2cc(F)ccc2sc2c(NCCN3CCCC3)nc3ccccc3c12 | 64.8% (inactive)
14 | COc1ccc(-c2nocc2-c2cccs2)cc1 | 104% (inactive)
15 | Cn1c2c(c(=O)[nH]c1=O)NC1=C(C(=O)c3ccccc31)C1(C=C(O)c3ccccc31)N2 (stereo not drawn) | 134% (inactive)
16 | Cc1c(-c2noc(-c3ccc([N+](=O)[O-])cc3)n2)no[n+]1[O-] | 153% (inactive)
17 | O=C(Nc1ccc(N2CCNCC2)cc1)c1[nH]ncc1Nc1ncnc2sc3c(c12)CCC3 | -95.3% (active)
18 | COC(=O)/C(CCC=C(C)C)=C1\[C@@H](OC(C)=O)C[C@@]2(C)[C@H]1CC(=O)N[C@H]1[C@@]3(C)CCNC(=O)[C@@H](C)[C@@H]3CC[C@@]12C | 99.5% (inactive)
19 | O=C(Nc1ncc(Cc2cccc(C(F)(F)F)c2)s1)C1COc2ccccc2O1 (stereo not drawn) | 97.1% (inactive)
20 | CCN1C(=O)N(CC)C2Nn3c(s/c(=C\c4ccccc4F)c3=O)=NC21 (stereo not drawn) | 87.2% (inactive)

Row | Structure (SMILES) | growth
21 | O=C1/C(=C/c2cccc(O)c2)COc2ccc(O)cc21 | 130% (inactive)
22 | O=C(NCc1ccco1)C1CN(c2ccc(Cl)cc2)N(c2ccc(Cl)cc2)C1=O (stereo not drawn) | 84.2% (inactive)
23 | CC(=O)c1ccc(NC(=O)Nc2ccc(S(=O)(=O)Nc3ccc(Cl)nn3)cc2)cc1 | 119% (inactive)
24 | O=C(/C=C/c1ccc(Cl)cc1)c1ccc(Nc2nc(NCCO)nc(N3CCOCC3)n2)cc1 | 111% (inactive)
25 | CN(O)c1nc(N(C)O)nc(N2CCOCC2)n1 | 16.3% (inactive)
26 | C1CCN(c2nc(N3CCCCC3)nc(N3CCOCC3)n2)CC1 | 92.1% (inactive)
27 | Cn1nc(C(F)(F)F)c(-c2ccc(Cl)c(C(F)(F)F)c2)c1-c1ccc(OCc2ccc(Cl)cc2)cc1O | 0.361% (active)
28 | CC/C=C\C[C@H](O)C/C=C1/C(=O)C=C[C@@H]1C/C=C\CCCC(=O)OCCS(=O)(=O)c1ccccc1 | 104% (inactive)
29 | O=C(/C=C/c1ccc(F)cc1)c1ccc(Nc2nc(NCCO)nc(Nc3ccc(Cl)cc3)n2)cc1 | 93.4% (inactive)
30 | COc1cc(C2C3=C(COC3=O)N(CCO)c3cc4c(cc32)OCCO4)cc(OC)c1O (stereo not drawn) | 47.4% (inactive)
31 | COc1cc2nc(NC3CCCC3)nc(NC3CCN(C(C)C)CC3)c2cc1OC | 71.7% (inactive)
32 | CCCCC1CCc2cccc3c(SCC(=O)N(C)c4ccc(Cl)cc4)cc[n+]1c23 (stereo not drawn) | 109% (inactive)
33 | CC(=O)c1ccc(Nc2nc(NCCO)nc(Nc3ccc(Cl)cc3)n2)cc1 | 108% (inactive)
34 | NC1C(N)C(N)C1N (stereo not drawn) | 99.1% (inactive)
35 | Cc1ccc2cccc(Oc3ccc(Nc4ncnc5onc(-c6ccccc6)c45)cc3)c2n1 | 86.6% (inactive)
36 | COc1cc(C=C2C(=O)N(C)C(=O)N(C)C2=O)cc(CN2CCCCC2)c1O | 103% (inactive)
37 | COc1cc2nc(-c3cnc(N(C)C)nc3)nc(NC3CCN(Cc4ccccc4)CC3)c2cc1OC | -98.6% (active)
38 | COc1ccc(CCN2C(=O)CCSC2=S)cc1OC | 61.4% (inactive)
39 | NCCCNc1nc2ccccc2c2c(=O)c3cc(F)ccc3sc12 | -46.6% (active)

These compounds were tested on ACHN renal in the same assay as above. Settings: 10 µM unless noted.

Row | Structure (SMILES) | growth
40 | O=c1nc2sc3nc4ccccc4cc3cc-2s1 | 105% (inactive)
41 | O=c1c(-c2nc3ccccc3[nH]2)cc2ccccc2n1Cc1cn(Cc2ccc(N3CCOCC3)cc2)nn1 | 35.7% (inactive)
42 | COC(=O)/C(CCC=C(C)C)=C1\[C@@H](OC(C)=O)C[C@@]2(C)[C@H]1CC(=O)[C@H]1[C@@]3(C)CC[C@H](NCc4ccccc4)[C@@H](C)[C@@H]3CC[C@@]12C | 99.3% (inactive)
43 | S=C1CCCC(=S)N1 | 105% (inactive)
44 | CCCCC1COc2cccc3c2N1C=C/C3=C\C(=O)N(C)c1ccccc1 (stereo not drawn) | 68.9% (inactive)
45 | O=C(Nc1ccc(N2CCNCC2)cc1)c1[nH]ncc1Nc1cc(Oc2ccccc2)ncn1 | -99.1% (active)
46 | COc1cc(C2CC(c3ccc(Nc4nc(NCCO)nc(N5CCOCC5)n4)cc3)=NN2c2cc(Cl)cc(Cl)c2)cc(OC)c1OC (stereo not drawn) | 47.6% (inactive)
47 | Cc1ccc2sc3c(NCCCNCCO)nc4ccccc4c3c(=O)c2c1 | 6.81% (active)
48 | Nc1nc(N)c2c(n1)NC1(C=C(O)c3ccccc31)C1=C(N2)c2ccccc2C1=O (stereo not drawn) | 96.1% (inactive)
49 | O=C(c1nc2ccccc2[nH]1)C1[C@@H](c2cccc(O)c2)C2CC3CCCCC3N2[C@@]12C(=O)Nc1cc(Cl)ccc12 (stereo partly drawn) | 30.4% (inactive)
50 | Clc1ccc(COc2ccc(Nc3ncnc4onc(-c5ccccc5)c34)cc2)cc1 | 41.7% (inactive)
51 | CC1(O)COCCCCOc2c(CN)cccc2NC(=O)c2nc(cnc2N)-c2ccc(cc2)S(=O)(=O)C(C)(C)C1 (stereo not drawn) | -99.2% (active)
52 | O=c1c2cc(F)ccc2sc2c(NCCN3CCCC3)nc3ccccc3c12 | 35.6% (inactive)
53 | COc1ccc(-c2nocc2-c2cccs2)cc1 | 103% (inactive)
54 | Cn1c2c(c(=O)[nH]c1=O)NC1=C(C(=O)c3ccccc31)C1(C=C(O)c3ccccc31)N2 (stereo not drawn) | 89.7% (inactive)
55 | Cc1c(-c2noc(-c3ccc([N+](=O)[O-])cc3)n2)no[n+]1[O-] | 89.2% (inactive)
56 | O=C(Nc1ccc(N2CCNCC2)cc1)c1[nH]ncc1Nc1ncnc2sc3c(c12)CCC3 | -99.5% (active)
57 | COC(=O)/C(CCC=C(C)C)=C1\[C@@H](OC(C)=O)C[C@@]2(C)[C@H]1CC(=O)N[C@H]1[C@@]3(C)CCNC(=O)[C@@H](C)[C@@H]3CC[C@@]12C | 101% (inactive)
58 | O=C(Nc1ncc(Cc2cccc(C(F)(F)F)c2)s1)C1COc2ccccc2O1 (stereo not drawn) | 97.4% (inactive)
59 | CCN1C(=O)N(CC)C2Nn3c(s/c(=C\c4ccccc4F)c3=O)=NC21 (stereo not drawn) | 50.8% (inactive)

Row | Structure (SMILES) | growth
60 | O=C1/C(=C/c2cccc(O)c2)COc2ccc(O)cc21 | 67.3% (inactive)
61 | O=C(NCc1ccco1)C1CN(c2ccc(Cl)cc2)N(c2ccc(Cl)cc2)C1=O (stereo not drawn) | 63.5% (inactive)
62 | CC(=O)c1ccc(NC(=O)Nc2ccc(S(=O)(=O)Nc3ccc(Cl)nn3)cc2)cc1 | 103% (inactive)
63 | O=C(/C=C/c1ccc(Cl)cc1)c1ccc(Nc2nc(NCCO)nc(N3CCOCC3)n2)cc1 | 82.5% (inactive)
64 | CN(O)c1nc(N(C)O)nc(N2CCOCC2)n1 | 17.5% (inactive)
65 | C1CCN(c2nc(N3CCCCC3)nc(N3CCOCC3)n2)CC1 | 116% (inactive)
66 | Cn1nc(C(F)(F)F)c(-c2ccc(Cl)c(C(F)(F)F)c2)c1-c1ccc(OCc2ccc(Cl)cc2)cc1O | 5.21% (active)
67 | CC/C=C\C[C@H](O)C/C=C1/C(=O)C=C[C@@H]1C/C=C\CCCC(=O)OCCS(=O)(=O)c1ccccc1 | 86.3% (inactive)
68 | O=C(/C=C/c1ccc(F)cc1)c1ccc(Nc2nc(NCCO)nc(Nc3ccc(Cl)cc3)n2)cc1 | 70.8% (inactive)
69 | COc1cc(C2C3=C(COC3=O)N(CCO)c3cc4c(cc32)OCCO4)cc(OC)c1O (stereo not drawn) | 37.2% (inactive)
70 | COc1cc2nc(NC3CCCC3)nc(NC3CCN(C(C)C)CC3)c2cc1OC | 86.9% (inactive)
71 | CCCCC1CCc2cccc3c(SCC(=O)N(C)c4ccc(Cl)cc4)cc[n+]1c23 (stereo not drawn) | 105% (inactive)
72 | CC(=O)c1ccc(Nc2nc(NCCO)nc(Nc3ccc(Cl)cc3)n2)cc1 | 87.8% (inactive)
73 | NC1C(N)C(N)C1N (stereo not drawn) | 96.8% (inactive)
74 | Cc1ccc2cccc(Oc3ccc(Nc4ncnc5onc(-c6ccccc6)c45)cc3)c2n1 | 80.1% (inactive)
75 | COc1cc(C=C2C(=O)N(C)C(=O)N(C)C2=O)cc(CN2CCCCC2)c1O | 95.9% (inactive)
76 | COc1cc2nc(-c3cnc(N(C)C)nc3)nc(NC3CCN(Cc4ccccc4)CC3)c2cc1OC | -100% (active)
77 | COc1ccc(CCN2C(=O)CCSC2=S)cc1OC | 102% (inactive)
78 | NCCCNc1nc2ccccc2c2c(=O)c3cc(F)ccc3sc12 | -66.7% (active)
